# An excerpt weighted towards active compounds, which were near 4.2% of everything screened.
# GDH-TPI counter: GDH-TPI coupling enzyme inhibitors, primary screen, artefact control for M. tuberculosis FBA inhibitor project, biochemical, absorbance, full deck; 1.2% of 360,000 active; AID 588335, 2011; inhibition, % at 4.8 µM; GDH-TPI coupled enzyme counterscreen, NADH absorbance; in the data active = inhibition above about 30%;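 note: 0% = DMSO wells and 100% = wells lacking the enzyme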
# BJeLR viability: MLPCN primary cell-based screen for lethality selective to Ras in HRASV12 cells; 0.17% of 300,000 active; inhibition, % (test concentration not listed); BJeLR (HRASV12) viability, CellTiter-Glo ATP luminescence, 48 h; in the data active = inhibition above about 50%
# RecA intein inh: Mtb RecA intein splicing inhibitors, primary screen, biochemical, fluorescence, HTS; Protein RecA (Mycobacterium tuberculosis (strain ATCC 25618 / H37Rv)), P9WHJ3; cell-free RecA intein splicing; inhibition, % (no concentration beside the values); 0.75% of 290,000 active; AID 2221, 2009; in the data active = inhibition above about 30%;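 note: 0% = vehicle wells and 100% = reference inhibitor control wells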
# Target sequence (P9WHJ3 whole entry, looked up): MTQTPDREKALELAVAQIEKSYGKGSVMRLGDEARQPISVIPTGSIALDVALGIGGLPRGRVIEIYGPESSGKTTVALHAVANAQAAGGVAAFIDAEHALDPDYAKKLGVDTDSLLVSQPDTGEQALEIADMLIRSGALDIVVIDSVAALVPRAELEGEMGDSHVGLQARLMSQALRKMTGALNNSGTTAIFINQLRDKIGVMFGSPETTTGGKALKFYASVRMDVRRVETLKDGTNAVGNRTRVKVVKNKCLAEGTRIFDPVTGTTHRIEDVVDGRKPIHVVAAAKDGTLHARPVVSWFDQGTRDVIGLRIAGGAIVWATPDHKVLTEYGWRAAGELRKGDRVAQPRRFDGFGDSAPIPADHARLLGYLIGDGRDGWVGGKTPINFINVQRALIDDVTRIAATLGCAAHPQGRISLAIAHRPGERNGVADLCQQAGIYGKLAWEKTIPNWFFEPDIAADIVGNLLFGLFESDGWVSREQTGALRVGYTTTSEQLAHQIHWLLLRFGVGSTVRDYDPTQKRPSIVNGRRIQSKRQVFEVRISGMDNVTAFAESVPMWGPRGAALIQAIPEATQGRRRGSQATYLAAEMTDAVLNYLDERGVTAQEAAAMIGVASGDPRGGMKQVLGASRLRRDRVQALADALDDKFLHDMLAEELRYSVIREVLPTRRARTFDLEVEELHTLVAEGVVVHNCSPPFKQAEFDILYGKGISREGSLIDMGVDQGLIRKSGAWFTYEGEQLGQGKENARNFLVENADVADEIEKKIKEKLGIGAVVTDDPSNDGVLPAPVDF
# PrPC TRFRET: inhibitors of human cell surface prion protein PrPC, primary screen, cell-based, TR-FRET; inhibition, % at 13.8 µM; Major prion protein (Homo sapiens), P04156; 0.43% of 370,000 active; TR-FRET read-out; AID 720596, 2013; in the data active = inhibition above about 24%; note: 0% = median of the test wells and 100% = reference compound wells
# FBA Mtb inh: Mtb FBA enzyme inhibitors, primary screen, biochemical, fluorescence, strain H37Rv. inhibition, % at 1 µM. purified M. tuberculosis FBA, fluorescence read-out. 2.3% of 360,000 active. Fructose-bisphosphate aldolase (Mycobacterium tuberculosis (strain ATCC 25618 / H37Rv)), …; in the data active = inhibition above about 27%;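 note: 0% = vehicle and 100% = reference inhibitor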
# Active calls of the source: *; . = no result shown; + = active, no number.
SMILES,GDH-TPI counter,BJeLR viability,RecA intein inh,PrPC TRFRET,FBA Mtb inh
CC[n+]1c(/C=C/Nc2ccccc2)oc2ccc(OC)cc21,3,2,-28,-5,8
Cc1cc(C)cc(Cn2c3ccc(NC(=O)NCc4ccccc4)cc3c(=O)n2C)c1,-8,.,.,15,172*
COc1ccc(-n2c(SCC(=O)N3CCCCC3C)nnc2-c2ccncc2)cc1 (centres undefined),.,.,.,-3,.
Cc1ccc(-c2c(NC(=O)c3ccccc3)nc3ncccn23)cc1,.,.,.,6,.
C/C(Cl)=C/Cn1c(N2CCCC2)nc2c1c(=O)n(C)c(=O)n2C,6,.,.,9,1
CCN1/C(=C/C(C)=C/c2sc3ccccc3[n+]2CC)Sc2ccccc21,0,63*,12,13,-2
CCN(CC)c1ccc(/C=N/N2CCN(c3ccccc3OC)CC2)cc1,37*,-5,0,8,1
CCOC(=O)COc1ccc(C(C)c2ccc(NC(=O)OC(C)(C)C)cc2)cc1 (centres undefined),.,.,.,3,.
O=[N+]([O-])c1ccccc1S(=O)(=O)N1CCC(c2cn3ccccc3n2)CC1,.,.,.,-11,.
C#CCn1c(=NC(=O)c2cccs2)sc2cccc(OC)c21,31*,-3,-5,-2,6
Cc1ccc(Cl)cc1-n1c(SCC(=O)NCCC2=CCCCC2)nc2n[nH]c(C)c2c1=N,11,3,1,-5,1
COc1ccc(C(=O)N/N=C/C(Br)=C/c2ccccc2)cc1,31*,-3,-2,2,-8
CC(C)c1c(C(=O)N/N=C/C=C/c2ccccc2)nnn1-c1nonc1N,39*,-9,-2,4,-1
CCCc1nc2ccccc2c(=O)n1/N=C/c1ccc(O)cc1O,31*,1,-3,-2,0
O=[N+]([O-])c1cccc(C2CC(c3ccccc3)=NN2c2ccccc2)c1 (centres undefined),19,-7,7,2,0
NNC(=O)c1cc(C23CC4CC(CC(C4)C2)C3)[nH]n1,-4,-2,-2,2,3
CCc1ccc2oc(-c3ccc(OC)cc3)cc(=Nc3cccc(C(=O)O)c3)c2c1,22,-1,8,3,+
COc1ccc(/C=N/NC(=O)/C(=C/c2ccccc2)CCO)cc1,20,-15,-4,0,-2
CN(C)/C=C/c1onc(-c2c(Cl)cccc2Cl)c1C#N,31*,5,2,3,-1
N#CCSc1ccc2nc(-c3ccccc3)cn2n1,22,-5,-2,-7,134*
Cc1cc(=O)oc(C)c1C(=O)NCCNC(=O)c1c(C)cc(=O)oc1C,-5,-4,1,-4,4
COc1ccc(C(CC(=O)O)NC(=O)c2cccs2)cc1 (centres undefined),10,1,-2,2,0
O=C(COc1ccc2oc(-c3ccco3)cc(=O)c2c1)N1CCCCC1,51*,6,0,-14,157*
CCOC(=O)c1sc(Nc2ccccc2)nc1C,30,-7,0,-5,2
O=C(O)c1ccccc1NN=Cc1ccccc1,36*,.,.,0,5
SMILES,GDH-TPI counter,BJeLR viability,RecA intein inh,PrPC TRFRET,FBA Mtb inh
NC(=O)N\N=C/C=C/C=C/c1ccc(F)cc1,53*,5,3,3,-5
C=CC(=O)N1C/C(=C/c2ccccc2)C(=O)/C(=C\c2ccccc2)C1,32*,.,.,1,1
Cn1c2ccccc2c(=O)c2cc(NCCCN3CCOCC3)ccc21,23,.,.,14,+
CCC[C@H]1[C@@H](OC(=O)NCc2ccc(C)cc2)CC[C@@]23CCCN2C(=O)CCC[C@@H]13,.,.,.,-1,.
Cc1ccccc1NCC(=O)N=Nc1c(O)[nH]c2ccc([N+](=O)[O-])cc12,36*,-7,3,-28,-3
CC(=NNc1nc2ccccc2s1)c1ccncn1,34*,.,.,17,-4
COC(=O)[C@@]12CCCCC=C1N(CCc1ccc(Cl)cc1)C(=O)[C@H]2CC(=O)NCc1cccc(C(F)(F)F)c1,.,.,.,7,.

# Screening data from PubChem BioAssay.
